For 13 compounds, growth results are on record in PubChem BioAssay (NCI).

Test systems include SR leukemia; RPMI-8226 leukemia; OVCAR-8 ovarian; OVCAR-5 ovarian; OVCAR-4 ovarian; SK-OV-3 ovarian; IGROV1 ovarian; OVCAR-3 ovarian; HS 578T breast; NCI/ADR-RES ovarian.
Assay in all cases: NCI-60 one-dose screen, 48 h (100 = growth as untreated, 0 = no growth, -100 = all killed)
What all share (details): 10 µM unless noted

Structures are written as SMILES. Compounds without any hit were thinned out: in the full panel of roughly 83,000, 20% have a hit.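 Each cell line was grown in a 96-well plate and treated with one concentration of compound for 48 hours. Values below 10 were considered active.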 Values without a mark were called inactive. Activity calls are given as the source filed them.

On to `COc1ccc(C(C)=O)cc1S(N)(=O)=O`, for which the growth with SR leukemia was 104%; in the test on RPMI-8226 leukemia, 98.9%; with OVCAR-8 ovarian it was 96.6%; in the test on OVCAR-5 ovarian, 102%; with OVCAR-4 ovarian, 101%; in the test with SK-OV-3 ovarian it was 115%. Moreover, the growth with IGROV1 ovarian was 108%; in the test on OVCAR-3 ovarian, 108%; in the test on HS 578T breast, 91.6%; in the test with NCI/ADR-RES ovarian it was 98.1%.
As for `O=C(Nc1ccccc1O)c1ccccc1Nc1ccnc(C(F)(F)F)c1`, the growth in the test with SR leukemia is 76%; in the test on RPMI-8226 leukemia, 56.5%; in the test on OVCAR-8 ovarian it was 100%; with OVCAR-5 ovarian it was 99.9%; in the test with OVCAR-4 ovarian, 95.8%; in the test with SK-OV-3 ovarian it was 100%. The growth in the test with IGROV1 ovarian is 79.5%; in the test with OVCAR-3 ovarian it was 97.6%; with HS 578T breast, 96.4%; in the test on NCI/ADR-RES ovarian it was 90.7%.
As to `O=C1OCC2=C1C(c1cccc(F)c1)c1cc3c(cc1N2CCO)OCO3` (stereo not given), the growth is 16.7% with SR leukemia; 17.5% with RPMI-8226 leukemia; 34.5% with OVCAR-8 ovarian; 63.6% in the test with OVCAR-5 ovarian; 57.3% in the test with OVCAR-4 ovarian; 19.5% in the test with SK-OV-3 ovarian. The growth was 40% in the test with IGROV1 ovarian, 2.41% (active) with OVCAR-3 ovarian, 17.8% in the test with HS 578T breast and 25.4% in the test with NCI/ADR-RES ovarian.
`COC(=O)C1=Nc2ccc(F)cc2/C1=C\c1sc(Nc2ccc(O)cc2)nc1O`: the growth is 24.2% in the test on SR leukemia; 62% with RPMI-8226 leukemia; 83% in the test on OVCAR-8 ovarian; 98% with OVCAR-5 ovarian; 64.8% with OVCAR-4 ovarian; 102% in the test on SK-OV-3 ovarian. The growth in the test on IGROV1 ovarian was 68.5%; in the test with OVCAR-3 ovarian it was 19.8%; in the test on HS 578T breast it was 46.1%; with NCI/ADR-RES ovarian, 94.5%.
Turning to `Cc1ccc(/C=C2\CN(C(=O)C(Cl)Cl)C/C(=C\c3ccc(C)cc3)C2=O)cc1`, the growth with SR leukemia is 1.68% (active); in the test with RPMI-8226 leukemia it was -19.3% (active); in the test with OVCAR-8 ovarian, 4.74% (active); with OVCAR-5 ovarian it was -44.6% (active); in the test on OVCAR-4 ovarian it was 25%; in the test on SK-OV-3 ovarian, 29%. The growth in the test with IGROV1 ovarian is -58.8% (active); in the test on OVCAR-3 ovarian, -97.8% (active); in the test on HS 578T breast it was 9.67% (active); in the test with NCI/ADR-RES ovarian, 8.57% (active).
For the compound `O=c1nc(Nc2nc3ccccc3s2)[nH]c(=O)c2ccccc12`, the growth is 90.7% in the test on SR leukemia; 106% with RPMI-8226 leukemia; 103% with OVCAR-8 ovarian; 107% with OVCAR-5 ovarian; 102% in the test on OVCAR-4 ovarian; 64.3% in the test on SK-OV-3 ovarian. Moreover, the growth is 100% in the test with IGROV1 ovarian, 109% in the test on OVCAR-3 ovarian, 109% with HS 578T breast and 103% in the test on NCI/ADR-RES ovarian.
Turning to `COc1ccc2nc(SCC(=O)Nc3ccccc3C)[nH]c2c1`, the growth was 89.5% with SR leukemia; 90.1% in the test with RPMI-8226 leukemia; 94.2% in the test with OVCAR-8 ovarian; 99.6% in the test with OVCAR-5 ovarian; 95.2% in the test with OVCAR-4 ovarian; 105% with SK-OV-3 ovarian. Moreover, the growth in the test with IGROV1 ovarian was 103%; in the test with OVCAR-3 ovarian it was 107%; in the test with HS 578T breast, 90.9%; in the test with NCI/ADR-RES ovarian, 99%.
On to `COc1ccc(Cc2nnc(Nc3nc4ccccc4s3)s2)cc1`, for which the growth in the test with SR leukemia is 60.6%; with RPMI-8226 leukemia it was 107%; in the test on OVCAR-8 ovarian it was 103%; in the test with OVCAR-5 ovarian, 89.1%; in the test with OVCAR-4 ovarian, 105%; in the test with SK-OV-3 ovarian, 115%. The growth in the test with IGROV1 ovarian was 94%; in the test with OVCAR-3 ovarian, 103%; in the test with HS 578T breast it was 94.6%; in the test on NCI/ADR-RES ovarian, 95.7%.
With `COc1ccc(/C(C)=C(\c2ccc(OCCN3CCCCCC3)cc2)c2ccc(OC(=O)c3ccccc3)cc2)cc1`, the growth with SR leukemia is -8.34% (active); in the test on RPMI-8226 leukemia it was 19.5%; in the test on OVCAR-8 ovarian it was 56.5%; with OVCAR-5 ovarian, 72.1%; in the test with OVCAR-4 ovarian, 42.6%; in the test with SK-OV-3 ovarian it was 81.4%. Besides, the growth with IGROV1 ovarian is 46.7%; in the test on OVCAR-3 ovarian, 64.6%; in the test on HS 578T breast it was 35.9%; in the test with NCI/ADR-RES ovarian, 60.7%.
Take `Fc1ccc2c(c1)c(-c1nc(-c3c[nH]c4ncccc34)cs1)cn2CCCN1CCOCC1`: the growth in the test with SR leukemia was 12.1%; with RPMI-8226 leukemia, 36.6%; in the test with OVCAR-8 ovarian it was 59.7%; in the test on OVCAR-5 ovarian, 82.3%; in the test with OVCAR-4 ovarian it was 56.2%; in the test on SK-OV-3 ovarian, 81.6%. The growth with IGROV1 ovarian is 38.6%; with OVCAR-3 ovarian, 59.8%; with HS 578T breast it was 38.3%; in the test with NCI/ADR-RES ovarian, 59.2%.
Take `CC1O[C@@H]2C[C@@](O)([C@H]1O)n1c3ccccc3c3c4c(c5c6ccccc6n2c5c31)C(=O)NC4=O` (stereo not given in full): the growth is 32% in the test with SR leukemia; 55.3% in the test with RPMI-8226 leukemia; 63.3% with OVCAR-8 ovarian; 72.8% in the test with OVCAR-5 ovarian; 66.8% in the test on OVCAR-4 ovarian; 48.4% in the test on SK-OV-3 ovarian. Also, the growth with IGROV1 ovarian was 67.6%; in the test on OVCAR-3 ovarian, 55.4%; with HS 578T breast it was 82.6%; in the test with NCI/ADR-RES ovarian, 80.7%.
Take `CCCCCCCCCCCCCCCCCCOc1ccccc1CC(=O)NCC[N+]1(C)CCOCC1`: the growth is 18.2% in the test on SR leukemia; -4.77% (active) in the test with RPMI-8226 leukemia; 67.8% in the test on OVCAR-8 ovarian; 26.3% in the test on OVCAR-5 ovarian; 71.7% with OVCAR-4 ovarian; 81.2% in the test with SK-OV-3 ovarian. For the same compound, the growth with IGROV1 ovarian is -67.2% (active); in the test on OVCAR-3 ovarian it was 67.3%; in the test with HS 578T breast, 67.4%; in the test on NCI/ADR-RES ovarian, 103%.
In the case of `CC/C=C1/C(=O)C=C[C@@H]1C/C=C\CCCC(=O)OC`, the growth in the test with SR leukemia is 4.16% (active); with RPMI-8226 leukemia, -5.45% (active); in the test with OVCAR-8 ovarian, 25.7%; in the test with OVCAR-5 ovarian it was 112%; in the test with OVCAR-4 ovarian, 96.9%; with SK-OV-3 ovarian it was 117%. Also, the growth with IGROV1 ovarian is 105%; in the test with OVCAR-3 ovarian, 51.4%; with HS 578T breast it was 43%; in the test on NCI/ADR-RES ovarian it was 57.7%.
